From PubChem BioAssay
B2AR arrestin: qHTS assay of beta-arrestin-biased ligands of beta2-adrenergic receptor. 330,000 tested, 0.02% active. beta-arrestin recruitment to beta2AR, cell-based reporter. AID 492947, 2010. Potency, µM (doses to about 46.1 µM), for inactives: at the top dose activation, actives largely listed as activators. Beta-2 adrenergic receptor (Homo sapiens), P07550; active = well fitted activation curve with a large enough effect; inconclusive = small, poorly fitted or top-dose-only effect;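 note: potency is the fitted concentration of half-maximal effect; 0% = DMSO controls and full agonism = EC100 isoproterenol or metaproterenol; nearly all actives have a fitted effect of over 65% in size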
TSHR antag: Antagonists of the Thyroid Stimulating Hormone Receptor: HTS campaign; Thyrotropin receptor (Homo sapiens), P16473; TSHR-expressing cells, TSH-stimulated cAMP HTRF, 2 h; hits give low values; activity change, negative = inhibition, % at 11.5 µM; 330,000 tested, 0.2% active;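 active = activity change below a set negative limit, meaning inhibition stronger than a set level, cut at about -70% in these data; inconclusive = activity change between two set negative limits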; note: % is set by controls: 0 for no effect and ±100 for the full control effect
Target sequence (P16473 whole entry, looked up): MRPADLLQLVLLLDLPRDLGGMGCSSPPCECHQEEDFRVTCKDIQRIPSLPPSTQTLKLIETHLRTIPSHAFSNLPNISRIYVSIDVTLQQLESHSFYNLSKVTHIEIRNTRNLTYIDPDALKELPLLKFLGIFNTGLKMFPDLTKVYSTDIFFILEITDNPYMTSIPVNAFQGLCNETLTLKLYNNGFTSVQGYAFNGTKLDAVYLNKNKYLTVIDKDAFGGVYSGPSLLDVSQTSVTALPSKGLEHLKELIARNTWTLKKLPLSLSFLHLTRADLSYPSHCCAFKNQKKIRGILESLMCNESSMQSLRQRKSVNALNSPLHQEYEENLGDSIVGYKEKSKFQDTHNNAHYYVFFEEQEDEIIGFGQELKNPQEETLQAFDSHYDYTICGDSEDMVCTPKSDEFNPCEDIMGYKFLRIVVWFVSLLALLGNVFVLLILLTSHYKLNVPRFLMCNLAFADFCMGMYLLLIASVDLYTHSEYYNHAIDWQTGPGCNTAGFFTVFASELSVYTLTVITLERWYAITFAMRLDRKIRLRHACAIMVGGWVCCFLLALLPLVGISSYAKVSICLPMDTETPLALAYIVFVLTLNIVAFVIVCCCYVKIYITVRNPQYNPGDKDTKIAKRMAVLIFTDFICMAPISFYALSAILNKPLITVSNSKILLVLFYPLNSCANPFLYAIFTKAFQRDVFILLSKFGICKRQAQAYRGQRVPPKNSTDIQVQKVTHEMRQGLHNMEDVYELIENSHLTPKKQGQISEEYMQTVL
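Freshly harvested TSHR cells receive pin-tooled compound, then EC80 TSH at 4nM final. After 2 hours at 37 deg C, antibody in lysis buffer and cAMP-d2 are added; 30 minutes at ambient temperature precede the HTRF read.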
DRD3 agonist: qHTS of D3 Dopamine Receptor Agonist: qHTS; D(3) dopamine receptor (Homo sapiens), P35462; D3R DiscoveRx beta-arrestin cells, luminescence, 90 min; max activation, %; 410,000 tested, 0.58% active; AID 652048, 2013; in the data active = max activation above about 30%; note: 0% is about no effect
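Agonist-mode cell screen: cells plated at 1500/well and incubated overnight at 37 °C, then exposed to library compounds for 90 min at 37 °C. Detection reagent was added for 30–60 min at room temperature, and luminescence was read.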
D3 antag: qHTS of D3 Dopamine Receptor Antagonist: qHTS; D(3) dopamine receptor (Homo sapiens), P35462; 360,000 tested, 2.5% active; max response, negative = inhibition, %; AID 652054, 2013; D3R cells, DiscoveRx beta-arrestin luminescence, antagonist mode; hits give low values; in the data active = max response below about -50%; inconclusive = no clear call, values can overlap the other calls; note: % is set by controls: 0 for no effect and ±100 for the full control effect
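Cells plated overnight at 1500 cells/well, then exposed to library compounds with dopamine controls for 90 minutes at 37 degrees C. DiscoveRx reagent added for 30–60 minutes at room temperature; luminescence read, quantitative HTS format.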
* hit, by the source's call; ? = inconclusive; . = no result given. Only some compounds are listed: those with a hit (about 2.9% of all), similar ones and a draw of the others.

SMILES | B2AR arrestin | TSHR antag | DRD3 agonist | D3 antag
CC(C)[C@H](CN1CCC[C@H]1CN1C(N)=NC[C@@H]1Cc1ccccc1)N1C[C@@H](Cc2ccccc2)N(CCc2ccc(Cl)c(Cl)c2)C1=N | 0% | -6 | -11 | -29
O=C1Cc2ccccc2C(=O)N1 | . | . | -3 | ?
Cc1ccc(NC(=O)/C=C/c2ccc(S(=O)(=O)N3CCOCC3)cc2)cc1S(=O)(=O)N(C)C | . | . | 29 | -111*
COC(=O)C1=C(CS(=O)(=O)c2cc(Cl)ccc2OC)NC(=O)NC1c1ccccc1 (centres undefined) | . | . | -7 | .
COc1cccc(NC(=O)CN2C(=O)CSc3ccc(S(=O)(=O)N4CCOCC4)cc32)c1 | 0% | -6 | 3 | -1
CCc1ccc(NC(=S)N(CCN2CCCCC2)Cc2ccco2)cc1 | -2% | 12 | -36 | -68*
CCOc1ccccc1-n1nnc(-c2nsc(NC(=O)c3ccc(C)cc3)n2)c1C | . | . | -13 | .
O=C(NCc1ccc2c(c1)OCO2)c1ccc(CN2CCc3ccccc3C2)cc1 | 4% | 32 | -14 | ?
CC1=C/C(=C(\c2cc(C)c(O)c(Br)c2)c2ccccc2S(=O)(=O)O)C=C(Br)C1=O | 0% | -35 | -22 | -52*
COc1ccc(C(=O)Nc2ccc(Cl)c(S(=O)(=O)N3CCOCC3)c2)cc1 | -1% | -45 | 7 | 13
CCC(C)c1nc2c(c(N3CCC3=O)c1-c1ccccc1)CCCC2 (centres undefined) | . | . | 62* | 0
COc1ccc(Cl)cc1NC(=O)N1CCC(CN2CCCCCC2)CC1 | . | . | -5 | .
O=C(CNC(=O)c1ccc(F)cc1)OCc1cc(=O)n2nc(C3CC3)sc2n1 | . | . | 3 | .
COc1ccc(C(=O)Nc2oc(-c3ccccc3)c(-c3ccccc3)c2C#N)cc1 | 0% | -21 | -17 | -64*
COC1CCCN(C(=O)c2ccc(OC3CCN(CCc4ccccc4)CC3)cc2)C1 (centres undefined) | -1% | 0 | -10 | -55*
COc1cc2c(cc1OC)CN(C1CCC(C(C)(C)C)CC1)CC2 (centres undefined) | . | . | -19 | -88*
COc1ccc(Nc2cc(O)c3ncccc3c2)cc1 | 0% | -6 | . | .
O=c1oc2c(-c3ccc([N+](=O)[O-])cc3)cc(O)cc2s1 | 0% | 1 | -5 | -56*
OCC1(Cc2cccc(F)c2)CCN(Cc2ccc3cccc(F)c3n2)CC1 | 0% | -2 | -7 | -75*
COc1cc(C#Cc2c(-c3cncn3C)n(C)c3ccc(-c4ccc(CN5CCOCC5)cc4)cc23)cc(OC)c1 | -3% | -21 | 57* | 132
CCOC(=O)c1sc(N2N=C(C)/C(=C\c3ccc(OCC(=O)OC)cc3)C2=O)nc1C | 0% | 9 | 3 | -70*
O=C(N/N=C/c1ccc([N+](=O)[O-])cc1)c1cc(-c2ccc3c(c2)OCO3)n[nH]1 | 0% | 7 | 0 | 7
COc1ccc(N2CCN(S(=O)(=O)c3ccc(F)c(C(=O)Nc4ccccc4Cl)c3)CC2)cc1 | . | . | 8 | .
COC(=O)c1ccccc1NC(=O)c1nc(S(=O)(=O)Cc2cccc(C)c2)ncc1Cl | . | . | 8 | .
CC(CN1CCCCC1)OC(=O)c1ccc2c(c1)OCO2 (centres undefined) | 0% | 5 | -18 | -15
SMILES | B2AR arrestin | TSHR antag | DRD3 agonist | D3 antag
CC1(C)CC(=O)C2=C(C1)Nc1cc(Cl)ccc1S2 | -1% | -13 | 31* | 14
NCCNCCN | . | . | 11 | .
O=C(/C=C/c1ccccc1)NC(=S)Nc1ccc(CN2CCOCC2)cc1 | 1% | -9 | -17 | -57*
c1ccc(Cn2c(CNc3nc4ccccc4n3CCN3CCOCC3)nc3ccccc32)cc1 | 0% | -4 | -13 | -54*
Cc1cc2oc(C(=O)Nc3cccc(-c4nc5ccccc5o4)c3)c(C)c2cc1C | . | . | -5 | .
CCOC(=O)c1ccc(N2CCN(c3cc(C)ccc3C)CC2)c(NC(=O)Nc2ccccc2)c1 | . | . | 18 | .
COc1ccc(NC(=O)CN(C)C(=O)c2cccc(NS(=O)(=O)c3ccc(Br)cc3)c2)cc1 | -1% | -9 | -2 | 17
CCOc1ccccc1C1Nc2ccccc2-c2nnc(SCc3ccccc3)nc2O1 (centres undefined) | . | . | 8 | .
O=C(NCC1CCCO1)c1cccc2c1C(=O)c1ccc(N3CCC(Cc4ccccc4)CC3)cc1S2(=O)=O (centres undefined) | 0% | -41 | 50* | 134
O=C(NCCN1CCN(c2ccccc2)CC1)C1CCCN(S(=O)(=O)c2cnc[nH]2)C1 (centres undefined) | 0% | -13 | 25 | -63*
COc1ccc(-n2c(-c3ccc(C)cc3)cc3c2CC(C)(C)CC3=O)cc1Cl | . | . | -4 | .
CCN1CCc2c(C#N)c(N3CCCCC3)nc(N3CCOCC3)c2C1 | 0% | 6 | 0 | -53*
CCCCn1nnnc1C(c1cc2ccccc2o1)N1CCN(C/C=C/c2ccccc2)CC1 (centres undefined) | . | . | -6 | -72*
O=C1c2ccc3c4c(ccc(c24)C(=O)N1c1cccc(O)c1)C(=O)N(c1cccc(O)c1)C3=O | 0% | 3 | -22 | -82*
CN1CCN(CCC(=O)N/N=C/c2cc([N+](=O)[O-])ccc2O)CC1 | 0% | 21 | -24 | -79*
CCCCOCCCNC(=O)C[C@@H]1C[C@@]2(C(=O)OCC)CCCC=C2N(Cc2ccc(Cl)cc2Cl)C1=O | . | . | -8 | 0
C[C@]12c3[nH]c4ccc(Cl)cc4c3CCN1C(=O)[C@@H](CC(=O)NCC13CC4CC(CC(C4)C1)C3)C[C@@H]2C(=O)N1CCOCC1 | -1% | 4 | -23 | -50*
O=C(Nc1cccc(C(F)(F)F)c1)Oc1ccc(Cl)c2cccnc12 | ? | -35 | -30 | -62*
CCOc1cccc(CN2CCCC(C(=O)c3cc(Cl)ccc3OC)C2)c1O (centres undefined) | 0% | 1 | -20 | -106*
C#CCOCCOCCOCCNc1nc(N2CCN(C(=O)[C@H]([C@@H](C)CC)n3cc(CCCCN)nn3)CC2)nc(N2CCN(C(=O)[C@H](CCCCN)n3cc(CC(C)O)nn3)CC2)n1 (some centres undefined) | 0% | 11 | -5 | -18
CCc1nnc(NC(=O)CSc2ncnc3scc(-c4ccc(C)cc4)c23)s1 | 0% | 1 | 51* | 30
COC(=O)c1c(-c2ccc(Br)cc2)csc1NC(=O)Cc1ccc(OC)c(OC)c1 | 0% | -29 | 12 | 21
CCN(CC)CCSc1nnc2c3cc(F)ccc3n(Cc3ccccc3)c2n1 | 0% | -11 | -20 | ?
Fc1ccc(NCc2ccccc2-c2nnc(-c3ccccc3Cl)o2)cc1 | . | . | 4 | .
CC(=O)Nc1nonc1-c1nnc(SCC(=O)Nc2ccc(C)c(Cl)c2)n1C | . | . | 5 | .
SMILES | B2AR arrestin | TSHR antag | DRD3 agonist | D3 antag
COCCN1C(=O)c2oc3ccc(C)cc3c(=O)c2C12C(=O)N(C)c1ccccc12 (centres undefined) | . | . | 2 | .
CC1CCc2nc3ncn(Cc4cccc(F)c4)c(=O)c3cc2C1 (centres undefined) | . | . | -18 | .
CS(=O)(=O)c1ccc(C(=O)OCC(=O)NCc2cccs2)cc1[N+](=O)[O-] | 0% | ? | -11 | -60*
Cc1ccc(OCCCCN2CCC(C)CC2)cc1 | 1% | -4 | -39 | ?
CC(C)CCn1nnnc1C(c1ccc(F)cc1)N1CCN(C(=O)c2ccco2)CC1 (centres undefined) | 0% | -15 | 0 | -76*
CNc1sc(C(=O)c2cccs2)c(N)c1-c1nc2ccccc2s1 | ? | -14 | -7 | ?
